HP1b binding inh = HTS for Inhibitors of HP1-beta Chromodomain Interactions with Methylated Histone Tails; Chromobox protein homolog 1 (Homo sapiens), P83916; AlphaScreen HP1-beta / biotin-H3K9me3 peptide binding; Potency, µM (series often up to 114 µM), most hits filed as inhibitors; actives 0.56% (n = 390,000); AID 540317, 2011; also: nearly all actives have a fitted effect of over 70% in size
Target sequence (P83916 whole entry, looked up): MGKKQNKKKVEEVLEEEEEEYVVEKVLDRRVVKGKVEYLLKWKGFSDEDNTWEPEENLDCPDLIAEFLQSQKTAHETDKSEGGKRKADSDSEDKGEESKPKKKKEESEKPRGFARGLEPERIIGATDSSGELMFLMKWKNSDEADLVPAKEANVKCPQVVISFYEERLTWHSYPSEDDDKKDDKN
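AlphaScreen: HP1-beta (50 nM) preformed 30 min with biotin-H3(1-18)K9me3 peptide (50 nM) in PBS pH 7.4, 0.01% Tween-20. Compound added for 30 min at RT, then streptavidin donor/nickel chelate acceptor beads (10 ug/mL) for 30 min.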
G9a block = qHTS Assay for Inhibitors of Histone Lysine Methyltransferase G9a. Histone-lysine N-methyltransferase EHMT2 (Homo sapiens), Q96KQ7. G9a H3K9 monomethylation, AlphaScreen, 2 h. actives 8.8% (n = 350,000). Potency, µM (series often up to 102 µM), most hits filed as inhibitors; also: nearly all actives have a fitted effect of over 75% in size
Target sequence (Q96KQ7 913-1193 limits assumed): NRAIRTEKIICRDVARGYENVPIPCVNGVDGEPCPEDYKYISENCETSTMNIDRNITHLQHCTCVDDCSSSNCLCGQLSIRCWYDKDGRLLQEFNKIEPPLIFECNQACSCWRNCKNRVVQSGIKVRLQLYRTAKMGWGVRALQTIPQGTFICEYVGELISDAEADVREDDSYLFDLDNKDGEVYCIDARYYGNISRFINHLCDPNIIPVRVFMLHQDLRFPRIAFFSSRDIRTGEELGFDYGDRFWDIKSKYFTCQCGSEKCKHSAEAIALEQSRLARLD
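G9a (20 nM) preincubated 15 min RT with compounds, then 500 nM biotinylated H3K9 peptide and 20 uM SAM added; 2 h RT reaction. Monomethyl-H3K9 product detected by AlphaScreen with anti-H3K9me1 antibody, streptavidin donor and anti-rabbit IgG acceptor beads.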
JMJD2A Tudor = qHTS Assay for Inhibitors of JMJD2A-Tudor Domain | Lysine-specific demethylase 4A (Homo sapiens), O75164 | AlphaScreen JMJD2A-Tudor / H3K4me3 peptide binding | Potency, µM (highest dose often 114 µM), actives largely listed as inhibitors | actives 4.4% (n = 390,000); also: nearly all actives have a fitted effect of over 50% in size
BAZ2B block = qHTS Assay for Inhibitors of BAZ2B. Bromodomain adjacent to zinc finger domain protein 2B (Homo sapiens), Q9UIF8. AlphaScreen BAZ2B-H3K14Ac peptide displacement. AID 504333, 2011. actives 4.4% (n = 360,000). Potency, µM (top dose mostly 114 µM), most hits filed as inhibitors; also: nearly all actives have a fitted effect of over 60% in size
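AlphaScreen luminescence quantifies BAZ2B engagement of H3K14Ac peptide; the protein and biotinylated peptide are both at 50 nM final, buffer PBS pH 7.4 with 0.01% Tween-20, all steps at room temperature.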
Sfp PPTase inh = qHTS Assay for Inhibitors of Bacillus subtilis Sfp phosphopantetheinyl transferase (PPTase). AID 1490, 2009. actives 3.5% (n = 310,000). Biochemical Sfp PPTase activity, qHTS. 4'-phosphopantetheinyl transferase ffp (Bacillus subtilis), Q9F4F7. Potency, µM, most hits filed as inhibitors;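 also: the enzyme is Sfp with the accession as filed and its product quenches rhodamine fluorescence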
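Fluorescence-quenching assay: 15 nM Sfp-PPTase preincubated 15 min at room temperature with compound, then 5 uM rhodamine-CoA and 12.5 uM BHQ-2-labelled YbbR peptide added. Fluorescence (ex 525/em 598 nm) read at start and after 30 min; difference gives rate.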
Numbers stand for hits; i = inactive; ? = inconclusive; nt = no result given; ! = a repeat was not active; [ ] = remark or other dose. The list is not random: actives were taken first. Their share in the collection is about 12%. Calls follow the shape of the dose curve; as a rule, active = well fitted curve in the direction sought with a large enough effect; inconclusive = small, poorly fitted or top-dose-only effect, or another doubt; inactive = no such curve, though single readings can be large; an effect the other way counts as inactive or inconclusive.

SMILES	HP1b binding inh	G9a block	JMJD2A Tudor	BAZ2B block	Sfp PPTase inh
COc1cc(OC)c(-c2nn3c(C4CCCCC4)nnc3s2)cc1OC	i	i[12.7 µM]	i	i	i
Cc1nc2ccccc2c(=O)n1/N=C/c1ccccn1	i	28µM	i	i	?
CCOc1ccc(-n2c(Cc3cc(=O)[nH]c(=O)[nH]3)nnc2SC(C)C)cc1	i	i	i	i	i
O=C(c1cccs1)N1CCN(C/C=C/c2ccccc2)CC1	i	i[2.33 µM]	i	i	i
CCOC(=O)c1[nH]c2ccc(OC)cc2c1NC(=O)CCN1CCC(C)CC1	i	4.47µM	i	i	i
CCN=C1S/C(=C\c2ccc(OCC)c(OC)c2)C(=O)N1CC	i	i	i	i	i
S=C(Nc1cccnc1)NC1CCCCCCC1	i	i	i	i	i
Cc1ccc2c(c1)C(O)(C1COC(C)(C)CC1=O)C(=O)N2C (stereo not drawn)	i	i	i	i	i
CSc1ccc(S(=O)(=O)N2CCC(C(=O)N3CCc4ccccc4C3)CC2)cc1	i	40µM	i	i	i
Cn1c(=O)c2c(O)c([N+](=O)[O-])c(=O)n(C)c2n(C)c1=O	i	?	i	i	i
CC1C[N+](=C2C=C(N3CCOCC3)CC(C)(C)C2)CC(C)O1 (stereo not drawn)	25µM	i[12.7 µM]	?	i	?
Cc1ccc2c(CN3CCC(C)CC3)cc(=O)oc2c1	i	44.7µM	i	i	i
COc1cc(/C=N/n2cnc3c(sc4nc(C)cc(C)c43)c2=O)ccc1O	i	i	i	i	i
O=C(Nc1ccc(-c2nc3ccccc3o2)cc1)c1cccnc1	i	i	i	i	i
COc1ccc(C)cc1NC(=O)CCN1CCN(c2ccccc2)CC1	i	i	i	i	i
Cc1cc(/C=C2/C(=O)N(C)C(=S)N2C)c(C)n1C1CC1	i	79µM	?	?	i
COc1cccc(/C=C2\SC(=S)N(CCCC(=O)N3CCCC3)C2=O)c1	?	40µM	45µM	32µM	i
COc1ccc(C(=O)COC(=O)C(C)N2C(=O)C3C4CCC(C4)C3C2=O)cc1 (stereo not drawn)	i	i[12.7 µM]	i	i	i
Cc1ccc(/C=N/n2c(C)nnc2C)s1	?	?	i	i	i
S=C(Nc1ccccc1)Nc1ccc(Br)cc1	i	nt	i	i	i
O=C(/C=C/c1ccccc1)NCC(=O)N/N=C/c1cccs1	i	i	i	i	i
CC(O)c1cccc(NC(=O)C2CCCCC2)c1 (stereo not drawn)	i	i	i	i	i
O=[N+]([O-])C(/C=C(\Cl)[N+](=O)[O-])=C(N1CCCCC1)N1CCCCC1	i	?	i	i	i
COC(=O)c1cnc(N2CCN(c3ccc(OC)cc3)CC2)c2ccccc12	i	13µM	25µM	22µM	nt
Cc1ccc(Nc2nc3ccccc3o2)cc1F	i	i	11µM	i	i
SMILES	HP1b binding inh	G9a block	JMJD2A Tudor	BAZ2B block	Sfp PPTase inh
O=C(NC(=S)Nc1ccc(N2CCCCC2)cc1)c1ccc2c(c1)OCCO2	?	?	?	10µM	i
CN(C)c1ccc(/C=N/N2CCN(c3ccccn3)CC2)cc1	i	13µM	i	i	i
CN(CC(=O)Nc1ccc(N2CCOCC2)cc1)C(=O)CSc1ccccc1F	i	?	i	i	nt
O=C(c1ccncc1)N1CCN(c2cccc(C(F)(F)F)c2)CC1	i	i	i	i	i
Cc1ccc(-n2ncc(C(=O)N3CCN(c4cccc(C)c4C)CC3)c2C2CCNCC2)c(C)c1	i	?	?	i	nt
COC(=O)/C=C1\SC(=NC(=O)c2cccc(Cl)c2)NC1=O	i	i[0.0925 µM]	i	?	45µM
Cc1ccc(C(=O)Nc2cccc(S(=O)(=O)N(C)c3ccccc3)c2)o1	i	i	i	i	nt
COc1cc2c(cc1OC)-c1cc(Nc3ccc(C(=O)O)cc3)nc(=O)n1CC2	?	?	?	71µM	i
Cc1cccc(C(=O)O[C@H]2[C@H](C)NS(=O)(=O)[C@H]3CC4C=C[C@]23O4)c1	i	nt	i	nt	nt
COC(=O)c1sc(NC(=O)c2cccc([N+](=O)[O-])c2)c(C(N)=O)c1C	?	10µM	i	i	?
NCCSC1CC(=O)N(c2ccc(Cl)c(Cl)c2)C1=O (stereo not drawn)	i	35µM	i	?	i
Cc1c(C)c2ccc(OCC(=O)Nc3ccc(CN4CCOCC4)cc3)cc2oc1=O	i	i	i	i	i
Cc1ccc(NC(=S)Nc2ccc(S(=O)(=O)Nc3ncccn3)cc2)cc1Cl	nt	i	nt	i	i
CC(=O)Nc1ccc(Nc2nc(-c3c(C)nc4ccccn34)cs2)cc1	i	nt	79µM	nt	nt
Nc1c(C(=O)NCC2CCCO2)sc(=S)n1-c1ccccc1 (stereo not drawn)	i	?	i	i	?
CC(=O)Nc1ccc(C2=NNC(=Nc3ccc(S(=O)(=O)N4CCOCC4)cc3)SC2)cc1	?	2.82µM	i	i	14.1µM
Cc1cc(Nc2ccccc2Cl)n2nc(-c3ccco3)nc2n1	i	i[12.7 µM]	i	i	nt
CCN(CC)S(=O)(=O)c1cccc(-c2nc3n(n2)Cc2ccccc2-3)c1	i	50.1µM	i	i	i
COc1cc(NC(C)CCCNC(C)C)c2ncccc2c1OC (stereo not drawn)	?	nt	0.89µM	nt	nt
CN(C)c1ccc(C=c2c3ccccc3n3c2cc(-c2ccc(Cl)cc2)[n+]3C)cc1	13µM	nt	45µM	nt	nt
O=C(O)/C(=C/c1ccco1)NC(=O)c1ccccc1	i	45µM	?	i	i
CC(C)(CNC(=S)NCCc1ccccc1)CNC(=S)NCCc1ccccc1	i	10µM	?	?	i
c1ccc(C2CCC(N3CCN(c4ccccc4)CC3)CC2)cc1 (stereo not drawn)	i	56µM	?	?	i
C=CCOc1ccccc1CNc1ccc2c(c1)OCCO2	?	8.91µM	50.1µM	70.8µM	i
Cc1nc(-c2ccc(S(=O)(=O)NCc3ccc(N(C)C)cc3)cc2)co1	i	?	50µM	40µM	nt
C=CC[N+]1([C@H]2C[C@H]3[C@@H]4CC[C@H]5C[C@H](O)[C@@H](N6CCOCC6)C[C@]5(C)[C@H]4CC[C@]3(C)[C@H]2OC(C)=O)CCCC1	nt	i[12.7 µM]	nt	nt	i
C=CCc1ccc(OCCCCCN2CCOCC2)c(OC)c1	?	13µM	3.5µM	50µM	i
CC(C)Nc1nc(Cl)nc(Nc2ccccc2)n1	i	nt	i	i	i
